Records with an inconclusive call do not appear. Activity calls are given as the source filed them. The calls were made as follows, unless noted: active = hit-call score of the fitted dose curve at least 0.9, where 1 is the maximum; inactive = score below 0.9.
Tests used:
[1] = ATG_TAL_CIS: Attagene CIS-FACTORIAL HepG2 Assay for human TAL Basal Promoter (AID 2282966); conditions: HepG2 Attagene cis-factorial TAL promoter reporter; actives raise or lower the signal;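 also: background control endpoint measuring basal TAL promoter reporter mRNA not a specific factor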
Outline: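 Fluorescence of labelled reporter cDNA fragments, resolved by capillary electrophoresis, gave the readout. Human HepG2 liver cells carried transiently transfected cis-element reporter units and were treated for 24 hours; activity was fitted bidirectionally against DMSO.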

[2] = ATG_TGFb_CIS: Attagene CIS-FACTORIAL HepG2 Assay for human Transforming Growth Factor (TGF) (AID 2282967); conditions: HepG2 Attagene CIS TGFb reporter, mRNA transcription; actives raise or lower the signal
Outline: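 Readout: fluorescently labeled reporter cDNA fragments resolved by capillary electrophoresis after RT-PCR. Transfected HepG2 cells dosed for 24 h; endogenous TF activity at TGFB1-linked cis element; gain or loss fitted relative to DMSO.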

[3] = target: Nuclear receptor subfamily 1 group I member 3 (Homo sapiens) (UniProt Q14994); assay: ATG_CAR_TRANS: Attagene TRANS-FACTORIAL HepG2 Assay for human Constitutive Androstane Receptor (CAR) (AID 2282969; active = hit-call score of the fitted dose curve at least 0.9, where 1 is the maximum;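 also: activators raise reporter mRNA above DMSO so AC50 marks induction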); conditions: HepG2 Attagene TRANS-FACTORIAL CAR reporter
Outline: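 HepG2 cells transiently transfected with multiplexed GAL4-UAS reporter units expressing chimeric NR-Gal4 proteins; compound exposure 24 h. Reporter mRNA measured by RT-PCR, 6-FAM labelling, HpaI digestion and capillary electrophoresis; gain-of-signal fitted against DMSO baseline.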

[4] = target: Estrogen receptor (Homo sapiens) (UniProt P03372); assay: ATG_ERa_TRANS: Attagene TRANS-FACTORIAL HepG2 Assay for human Estrogen Receptor alpha (ERa) (AID 2282970; active = hit-call score of the fitted dose curve at least 0.9, where 1 is the maximum); conditions: HepG2 Attagene TRANS ERa GAL4 reporter, mRNA
Outline: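 Human liver HepG2, transient transfection of multiple GAL4-UAS reporter units; TRANS format (exogenous NR-Gal4 chimera). 24 h dosing. Readout: reporter mRNA, RT-PCR, 6-FAM primer extension, HpaI digest, capillary electrophoresis. Positive direction vs DMSO.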

[5] = target: X-box-binding protein 1 (Homo sapiens) (UniProt P17861); assay: ATG_Xbp1_CIS: Attagene CIS-FACTORIAL HepG2 Assay for human X-box Binding Protein 1 (XBP1) (AID 2282972); conditions: HepG2 XBP1 cis-element reporter, Attagene multiplex; actives raise or lower the signal
Outline: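 HepG2 cells transiently transfected with multiple cis-element reporter units report endogenous TF activity; 24 h exposure, then reporter mRNA measured by RT-PCR, 6-FAM labelling, HpaI digestion and capillary electrophoresis. Bidirectional fitting versus DMSO.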

[6] = target: Glucocorticoid receptor (Homo sapiens) (UniProt P04150); assay: ATG_GR_TRANS: Attagene TRANS-FACTORIAL HepG2 Assay for human Glucocorticoid Receptor (GR) (AID 2282978; active = hit-call score of the fitted dose curve at least 0.9, where 1 is the maximum;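 also: activators score as hits since higher reporter transcript over DMSO is fitted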); conditions: HepG2 Attagene TRANS GR reporter, mRNA transcription
Outline: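 Transient MRTU transfection of HepG2 (GAL4-UAS reporters, exogenous NR-GAL4 chimeras), 24 h dosing. Readout: reporter transcript via RT-PCR + capillary electrophoresis fluorescence. Positive direction vs DMSO baseline.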

[7] = target: Hepatocyte nuclear factor 4-alpha (Homo sapiens) (UniProt P41235); assay: ATG_HNF4a_TRANS: Attagene TRANS-FACTORIAL HepG2 Assay for human Hepatocyte Nuclear Factor 4 alpha (HNF4a) (AID 2282982; active = hit-call score of the fitted dose curve at least 0.9, where 1 is the maximum); conditions: HepG2 HNF4a transactivation reporter, mRNA readout
Outline: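 Cells used were human HepG2, transiently carrying GAL4-UAS reporter units read out against exogenous NR-GAL4 chimeras. Reporter transcript levels after 24 h dosing were quantified by fluorescent RT-PCR and capillary electrophoresis.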

[8] = ATG_M_06_TRANS: Attagene TRANS-FACTORIAL HepG2 Assay for M06 Transcription Factor (Internal Marker) (AID 2282983; active = hit-call score of the fitted dose curve at least 0.9, where 1 is the maximum); conditions: HepG2 Attagene TRANS M06 internal marker reporter
Outline: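 Transfect HepG2 with MRTUs → dose compounds 24 h → isolate RNA, oligo(dT) RT → PCR with reporter primers → 6-FAM primer extension → HpaI digest → CE fragment analysis. Positive direction vs DMSO.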

[9] = ATG_M_32_TRANS: Attagene TRANS-FACTORIAL HepG2 Assay for M32 Transcription Factor (Internal Marker) (AID 2282984; active = hit-call score of the fitted dose curve at least 0.9, where 1 is the maximum;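 also: transcript level of a background control reporter unit measured by RT-PCR and capillary electrophoresis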); conditions: HepG2 Attagene TRANS M32 internal marker reporter
Outline: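 Human hepatoma HepG2, transient MRTU transfection, 24 h treatment. RNA → RT-PCR → fluorescent primer extension → HpaI digest (2 h, 37 C) → CE. Positive-direction fit vs DMSO.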

[10] = target: Nuclear receptor subfamily 4 group A member 2 (Homo sapiens) (UniProt P43354); assay: ATG_NURR1_TRANS: Attagene TRANS-FACTORIAL HepG2 Assay for human Nuclear Receptor Related Protein 1 (NURR1) (AID 2282985; active = hit-call score of the fitted dose curve at least 0.9, where 1 is the maximum); conditions: HepG2 Attagene TRANS reporter, mRNA readout
Outline: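 After 24 h chemical dosing, total RNA from transiently transfected HepG2 cells was reverse-transcribed and reporter cDNA PCR-amplified, FAM-labelled and analysed by capillary electrophoresis. Activity fitted in positive direction, DMSO as negative control.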

[11] = target: Transcriptional activator Myb (Homo sapiens) (UniProt P10242); assay: ATG_Myb_CIS: Attagene CIS-FACTORIAL HepG2 Assay for human Myeloblastosis (Myb) Proto-Oncogene Transcription Factor (AID 2282986); conditions: HepG2 Attagene CIS-FACTORIAL Myb reporter transcription; actives raise or lower the signal
Outline: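 HepG2, transient MRTU transfection (cis-element promoters, endogenous TF activity), 24 h compound exposure. Readout: reporter mRNA via RT-PCR, 6-FAM labeling, HpaI digest, capillary electrophoresis. Gain/loss fit vs DMSO.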

[12] = target: Nuclear respiratory factor 1 (Homo sapiens) (UniProt Q16656); assay: ATG_NRF1_CIS: Attagene CIS-FACTORIAL HepG2 Assay for human Nuclear Respiratory Factor 1 (NRF1) Orphan Gene (AID 2282987); conditions: HepG2 NRF1 cis-element reporter, Attagene multiplex; actives raise or lower the signal
Outline: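 Endogenous NRF1-driven reporter transcription measured in transiently transfected human HepG2 liver cells. Readout: reporter mRNA by RT-PCR and capillary electrophoresis with fluorescence detection, 24 h post-dosing. Gain or loss of signal fitted relative to DMSO baseline.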

[13] = ATG_NFI_CIS: Attagene CIS-FACTORIAL HepG2 Assay for human Nuclear Factor I (NFI) (AID 2282989); conditions: HepG2 cis-regulatory reporter, NFI response element transcription; actives raise or lower the signal
Outline: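 Read-out: reporter mRNA via RT-PCR plus capillary electrophoresis with fluorescence detection. Transiently transfected HepG2 (endogenous TF activity on cis promoters), 24 h compound exposure; gain or loss of signal fitted against DMSO.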

[14] = target: Myc proto-oncogene protein (Homo sapiens) (UniProt P01106); assay: ATG_Myc_CIS: Attagene CIS-FACTORIAL HepG2 Assay for human Myelocytomatosis (Myc) Proto-Oncogene Transcription Factor (AID 2282990); conditions: HepG2, Attagene cis-reporter transcription factor activity; actives raise or lower the signal
Outline: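 HepG2 cells transiently transfected with multiple cis-promoter-driven reporter transcription units, so endogenous TF activity is read. After 24 h compound exposure, reporter mRNA was quantified by RT-PCR, 6-FAM labelling, HpaI digestion and capillary electrophoresis; bidirectional fit versus DMSO.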

[15] = ATG_VDRE_CIS: Attagene CIS-FACTORIAL HepG2 Assay for human Vitamin D Receptor Element (VDRE) (AID 2282968); conditions: HepG2 VDRE cis-reporter transcription, actives raise or lower the signal
Outline: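 RT-PCR/CE readout of reporter mRNA; HepG2, transient transfection, 24 h dosing; DMSO baseline; bidirectional analysis.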

[16] = ATG_M_19_TRANS: Attagene TRANS-FACTORIAL HepG2 Assay for M19 Transcription Factor (Internal Marker) (AID 2282974; active = hit-call score of the fitted dose curve at least 0.9, where 1 is the maximum); conditions: HepG2 Attagene TRANS-FACTORIAL M19 internal marker reporter
Outline: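 24 h chemical exposure of transiently transfected HepG2 (MRTU library). RNA → oligo(dT) RT → PCR → 6-FAM labelling → HpaI cut → CE fluorescence. Positive-direction fit vs DMSO baseline; background internal-marker readout.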

[17] = target: Bile acid receptor (Homo sapiens) (UniProt Q96RI1); assay: ATG_FXR_TRANS: Attagene TRANS-FACTORIAL HepG2 Assay for Farnesoid X Receptor (FXR) (AID 2282979; active = hit-call score of the fitted dose curve at least 0.9, where 1 is the maximum;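 also: hits raise reporter mRNA above DMSO so AC50 marks FXR activation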); conditions: HepG2 Attagene TRANS FXR-GAL4 reporter transcription
Outline: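 Transient transfection of HepG2 with multiplexed GAL4-UAS reporter units; exogenous FXR-GAL4 chimera. Dose 24 h → TriZol RNA → oligo(dT) RT → PCR, 6-FAM primer extension, HpaI cut → CE. Gain vs DMSO.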

[18] = target: Oxysterols receptor LXR-alpha (Homo sapiens) (UniProt Q13133); assay: ATG_LXRa_TRANS: Attagene TRANS-FACTORIAL HepG2 Assay for human Liver X Receptor alpha (LXRa) (AID 2282980; active = hit-call score of the fitted dose curve at least 0.9, where 1 is the maximum); conditions: HepG2 Attagene TRANS reporter, LXRa transactivation
Outline: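 Transfect HepG2 with GAL4-UAS multiplex reporter constructs (TRANS format, chimeric receptor-GAL4); treat 24 h; extract RNA, reverse-transcribe, PCR-amplify, FAM-label, HpaI-digest; resolve fragments by capillary electrophoresis. Upward response vs DMSO.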

[19] = target: Oxysterols receptor LXR-beta (Homo sapiens) (UniProt P55055); assay: ATG_LXRb_TRANS: Attagene TRANS-FACTORIAL HepG2 Assay for human Liver X Receptor beta (LXRb) (AID 2282981; active = hit-call score of the fitted dose curve at least 0.9, where 1 is the maximum); conditions: HepG2 Attagene TRANS GAL4-LXRb reporter, mRNA
Outline: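 In this TRANS format, exogenous chimeric NR-Gal4 protein activity, not endogenous factors, drives reporter expression in transfected human HepG2 cells. Exposure lasted 24 h; reporter mRNA was read by fluorescent capillary electrophoresis.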

Measured: outcome

Sequence of Transcriptional activator Myb (Homo sapiens) (P10242 whole entry, looked up): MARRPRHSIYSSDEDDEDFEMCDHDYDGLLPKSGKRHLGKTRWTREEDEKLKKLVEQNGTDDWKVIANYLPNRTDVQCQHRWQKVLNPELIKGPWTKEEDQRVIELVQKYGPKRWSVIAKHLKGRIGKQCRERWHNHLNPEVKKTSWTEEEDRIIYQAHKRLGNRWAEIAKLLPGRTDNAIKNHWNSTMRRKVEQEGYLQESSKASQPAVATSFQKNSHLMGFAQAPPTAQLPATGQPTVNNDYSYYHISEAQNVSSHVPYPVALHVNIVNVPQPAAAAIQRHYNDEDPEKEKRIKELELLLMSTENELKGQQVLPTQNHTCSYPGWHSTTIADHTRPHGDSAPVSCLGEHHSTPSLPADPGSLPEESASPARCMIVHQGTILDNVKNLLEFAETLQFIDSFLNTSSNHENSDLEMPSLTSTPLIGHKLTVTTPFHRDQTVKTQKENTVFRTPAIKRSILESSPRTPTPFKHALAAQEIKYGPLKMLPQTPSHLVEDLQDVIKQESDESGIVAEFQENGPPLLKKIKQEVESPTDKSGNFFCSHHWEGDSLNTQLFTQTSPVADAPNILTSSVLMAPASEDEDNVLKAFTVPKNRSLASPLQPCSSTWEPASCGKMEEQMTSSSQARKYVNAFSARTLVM
Sequence of Nuclear receptor subfamily 1 group I member 3 (Homo sapiens) (Q14994 whole entry, looked up, the tested form may be a part): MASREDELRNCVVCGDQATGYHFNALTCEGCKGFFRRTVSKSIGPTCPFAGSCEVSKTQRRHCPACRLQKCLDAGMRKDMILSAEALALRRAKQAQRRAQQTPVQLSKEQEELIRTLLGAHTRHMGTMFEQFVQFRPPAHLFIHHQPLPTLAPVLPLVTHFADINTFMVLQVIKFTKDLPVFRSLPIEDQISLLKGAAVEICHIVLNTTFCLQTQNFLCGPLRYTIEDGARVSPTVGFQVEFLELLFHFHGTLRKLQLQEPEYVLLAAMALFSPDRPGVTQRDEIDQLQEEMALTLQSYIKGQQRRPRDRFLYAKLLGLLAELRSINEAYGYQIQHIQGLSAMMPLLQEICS
Sequence of Myc proto-oncogene protein (Homo sapiens) (P01106 whole entry, looked up): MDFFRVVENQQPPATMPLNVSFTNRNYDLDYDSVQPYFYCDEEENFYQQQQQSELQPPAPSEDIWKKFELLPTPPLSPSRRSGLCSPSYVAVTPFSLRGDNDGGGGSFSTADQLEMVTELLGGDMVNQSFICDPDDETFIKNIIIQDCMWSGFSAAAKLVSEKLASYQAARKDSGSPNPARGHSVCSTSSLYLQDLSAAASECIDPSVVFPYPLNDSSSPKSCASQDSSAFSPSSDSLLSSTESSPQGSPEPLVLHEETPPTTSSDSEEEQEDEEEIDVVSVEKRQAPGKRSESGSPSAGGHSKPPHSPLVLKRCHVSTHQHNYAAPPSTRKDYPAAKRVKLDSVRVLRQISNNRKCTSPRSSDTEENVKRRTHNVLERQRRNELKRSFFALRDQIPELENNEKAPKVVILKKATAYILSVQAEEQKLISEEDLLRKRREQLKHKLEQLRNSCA
Sequence of Nuclear receptor subfamily 4 group A member 2 (Homo sapiens) (P43354 whole entry, looked up): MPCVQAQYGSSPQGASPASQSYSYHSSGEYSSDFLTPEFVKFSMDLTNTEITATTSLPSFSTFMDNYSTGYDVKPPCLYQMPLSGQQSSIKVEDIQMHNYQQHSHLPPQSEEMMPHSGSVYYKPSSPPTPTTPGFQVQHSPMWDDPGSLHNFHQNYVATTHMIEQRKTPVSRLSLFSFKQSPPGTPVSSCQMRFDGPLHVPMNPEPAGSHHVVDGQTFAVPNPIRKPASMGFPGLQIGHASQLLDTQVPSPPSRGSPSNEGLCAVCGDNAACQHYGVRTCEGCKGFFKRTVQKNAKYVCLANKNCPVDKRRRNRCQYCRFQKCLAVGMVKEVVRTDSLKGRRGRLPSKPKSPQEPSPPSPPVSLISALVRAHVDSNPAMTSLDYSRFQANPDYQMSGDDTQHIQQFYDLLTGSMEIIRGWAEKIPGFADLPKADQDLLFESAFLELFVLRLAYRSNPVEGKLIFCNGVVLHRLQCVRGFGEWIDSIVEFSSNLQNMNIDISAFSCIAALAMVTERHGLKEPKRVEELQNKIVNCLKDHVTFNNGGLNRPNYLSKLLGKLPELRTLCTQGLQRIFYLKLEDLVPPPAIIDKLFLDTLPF
Sequence of Nuclear respiratory factor 1 (Homo sapiens) (Q16656 whole entry, looked up): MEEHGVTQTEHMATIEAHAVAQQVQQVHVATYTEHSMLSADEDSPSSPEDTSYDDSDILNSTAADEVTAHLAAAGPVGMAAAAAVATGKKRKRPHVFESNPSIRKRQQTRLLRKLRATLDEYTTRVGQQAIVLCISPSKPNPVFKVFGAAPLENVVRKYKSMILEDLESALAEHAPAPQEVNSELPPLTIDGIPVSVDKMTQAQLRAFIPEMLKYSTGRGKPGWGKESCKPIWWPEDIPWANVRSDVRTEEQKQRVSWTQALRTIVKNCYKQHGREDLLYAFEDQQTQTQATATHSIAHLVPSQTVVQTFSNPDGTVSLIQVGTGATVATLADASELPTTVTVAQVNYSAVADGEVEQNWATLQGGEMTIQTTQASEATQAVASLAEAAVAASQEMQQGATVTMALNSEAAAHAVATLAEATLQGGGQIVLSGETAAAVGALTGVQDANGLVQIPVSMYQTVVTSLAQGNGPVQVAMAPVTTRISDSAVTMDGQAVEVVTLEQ
Sequence of Glucocorticoid receptor (Homo sapiens) (P04150 whole entry, looked up, the tested form may be a part): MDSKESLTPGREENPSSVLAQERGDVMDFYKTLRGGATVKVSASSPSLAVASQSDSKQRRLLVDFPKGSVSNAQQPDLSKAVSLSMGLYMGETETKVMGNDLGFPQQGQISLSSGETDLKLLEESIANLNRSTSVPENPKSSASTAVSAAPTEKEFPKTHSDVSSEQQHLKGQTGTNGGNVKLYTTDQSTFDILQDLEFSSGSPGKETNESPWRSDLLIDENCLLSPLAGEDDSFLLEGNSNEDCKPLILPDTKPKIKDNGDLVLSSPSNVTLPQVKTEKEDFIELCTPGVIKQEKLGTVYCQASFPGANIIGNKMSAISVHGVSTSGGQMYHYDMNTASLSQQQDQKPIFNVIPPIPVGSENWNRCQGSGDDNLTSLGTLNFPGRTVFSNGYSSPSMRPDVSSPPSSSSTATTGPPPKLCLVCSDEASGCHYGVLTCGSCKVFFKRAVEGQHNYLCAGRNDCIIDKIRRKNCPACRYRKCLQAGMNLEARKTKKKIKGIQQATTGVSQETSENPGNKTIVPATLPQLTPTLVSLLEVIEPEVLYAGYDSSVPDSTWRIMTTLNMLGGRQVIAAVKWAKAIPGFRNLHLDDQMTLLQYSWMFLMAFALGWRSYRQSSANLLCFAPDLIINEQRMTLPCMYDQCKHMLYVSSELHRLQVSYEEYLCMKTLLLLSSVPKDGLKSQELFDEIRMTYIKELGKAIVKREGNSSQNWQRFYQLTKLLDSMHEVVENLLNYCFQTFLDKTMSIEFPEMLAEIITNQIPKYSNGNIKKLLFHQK
Sequence of Hepatocyte nuclear factor 4-alpha (Homo sapiens) (P41235 whole entry, looked up, the tested form may be a part): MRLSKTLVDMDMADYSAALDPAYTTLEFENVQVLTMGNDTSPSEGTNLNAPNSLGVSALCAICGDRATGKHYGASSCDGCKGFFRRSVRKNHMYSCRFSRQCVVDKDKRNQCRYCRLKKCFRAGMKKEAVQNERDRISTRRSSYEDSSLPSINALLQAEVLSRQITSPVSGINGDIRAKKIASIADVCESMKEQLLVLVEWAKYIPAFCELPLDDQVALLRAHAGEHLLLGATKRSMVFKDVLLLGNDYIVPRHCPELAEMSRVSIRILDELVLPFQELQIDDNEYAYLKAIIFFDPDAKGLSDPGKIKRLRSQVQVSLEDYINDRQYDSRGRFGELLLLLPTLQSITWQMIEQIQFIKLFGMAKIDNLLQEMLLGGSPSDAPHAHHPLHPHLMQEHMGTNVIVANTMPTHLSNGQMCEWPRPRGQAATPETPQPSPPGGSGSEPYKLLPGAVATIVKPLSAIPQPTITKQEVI
Sequence of X-box-binding protein 1 (Homo sapiens) (P17861 whole entry, looked up): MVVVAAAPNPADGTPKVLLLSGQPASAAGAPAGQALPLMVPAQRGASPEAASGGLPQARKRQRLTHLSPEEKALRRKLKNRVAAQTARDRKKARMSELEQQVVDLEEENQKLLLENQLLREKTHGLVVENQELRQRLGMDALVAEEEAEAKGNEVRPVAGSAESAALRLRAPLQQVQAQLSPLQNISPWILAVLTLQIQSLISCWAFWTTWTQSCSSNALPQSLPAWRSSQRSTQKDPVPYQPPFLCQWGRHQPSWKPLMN
Sequence of Estrogen receptor (Homo sapiens) (P03372 whole entry, looked up, the tested form may be a part): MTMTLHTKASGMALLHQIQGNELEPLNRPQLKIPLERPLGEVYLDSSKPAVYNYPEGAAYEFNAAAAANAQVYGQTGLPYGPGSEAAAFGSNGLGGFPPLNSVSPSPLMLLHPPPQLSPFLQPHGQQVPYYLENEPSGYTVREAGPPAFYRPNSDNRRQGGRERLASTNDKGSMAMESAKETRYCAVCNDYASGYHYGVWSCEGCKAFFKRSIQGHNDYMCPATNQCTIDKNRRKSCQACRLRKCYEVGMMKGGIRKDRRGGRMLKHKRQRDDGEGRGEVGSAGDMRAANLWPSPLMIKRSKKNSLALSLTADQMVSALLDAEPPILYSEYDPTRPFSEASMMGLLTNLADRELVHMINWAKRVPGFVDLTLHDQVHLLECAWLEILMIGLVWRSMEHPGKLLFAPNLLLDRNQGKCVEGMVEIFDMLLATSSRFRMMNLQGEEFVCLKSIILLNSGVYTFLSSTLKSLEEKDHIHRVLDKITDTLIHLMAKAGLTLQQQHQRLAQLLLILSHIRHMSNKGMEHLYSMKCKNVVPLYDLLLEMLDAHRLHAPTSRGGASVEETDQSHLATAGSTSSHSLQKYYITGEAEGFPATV

O=C1CCCCC1
inactive: [1] | [2] | [3] | [4] | [5] | [6] | [7] | [8] | [9] | [10] | [11] | [12] | [13] | [14]

CCCCc1nc2cccnc2n1Cc1ccc(-c2ccccc2-c2nnn[nH]2)cc1
inactive: [1] | [2] | [15] | [3] | [4] | [5] | [16] | [6] | [17] | [18] | [19] | [9] | [11] | [12] | [13] | [14]

COC(=O)CCCC(=O)OC
inactive: [1] | [2] | [15] | [5] | [6] | [17] | [7] | [8] | [10] | [11] | [12] | [13] | [14]

CC1=C(C)S(=O)(=O)CCS1(=O)=O
inactive: [1] | [2] | [3] | [4] | [5] | [8] | [11] | [12] | [13] | [14]
